The full ranking holds about 2,900 compounds; the median of “NF-kB SEAP reporter activity, fold change vs agonist alone” is about 0.99, and the highest 2% start at about 2.6. The entries come from a sample that favours the highest values as a whole.
Columns and labels:
RAW-Dual [1] = assay: NF-kB SEAP reporter activity, fold change vs agonist alone; higher = enhanced NF-kB activity
Summary of the method: (§1)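 RAW-Dual macrophages were seeded in DMEM at 50,000 cells/well in 384-well plates, given 50 nL of library stock by pin tool, and given a PRR agonist 1 h later. Plates were held at 37 °C, 5% CO2 for 20 hours, after which supernatant was read for IRF by QuantiLuc luminescence and for NF-κB by QuantiBlue absorbance at 620 nm. Reporter activity is expressed as fold change over wells that received agonist alone. A well was called cytotoxic when IncuCyte confluency fell below 70% of agonist controls in both mask sets.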

RAW-Dual [2] = assay: NF-kB SEAP reporter activity, fold change vs agonist alone; cytotoxicity flag (confluency mask): not cytotoxic; higher = enhanced NF-kB activity
Summary of the method: as §1

RAW-Dual [3] = assay: NF-kB SEAP reporter activity, fold change vs agonist alone; cytotoxicity flag (confluency mask): cytotoxic (confluency <70% of control); higher = enhanced NF-kB activity
Summary of the method: as §1

[4] = library stock concentration (final ~1000-fold dilution): 10 mM, cytotoxicity flag (confluency mask): cytotoxic (confluency <70% of control), agonist: Imiquimod (TLR7) […]
[5] = library stock concentration (final ~1000-fold dilution): 10 mM, cytotoxicity flag (confluency mask): cytotoxic (confluency <70% of control), agonist: MPLA (TLR4) […]
[6] = agonist: ODN 1826 (TLR9) 0.5 ug/mL
[7] = agonist: Pam2CSK4 (TLR2/6) 0.1 ug/mL
[8] = agonist: Pam3CSK4 (TLR2/1) 0.1 ug/mL
[9] = library stock concentration (final ~1000-fold dilution): 10 mM, cytotoxicity flag (confluency mask): not cytotoxic, agonist: Imiquimod (TLR7) […]
[10] = library stock concentration (final ~1000-fold dilution): 10 mM, cytotoxicity flag (confluency mask): not cytotoxic, agonist: MPLA (TLR4) […]
[11] = library stock concentration (final ~1000-fold dilution): 10 mM water, cytotoxicity flag (confluency mask): not cytotoxic, agonist: Imiquimod (TLR7) […]
[12] = library stock concentration (final ~1000-fold dilution): 10 mM water, cytotoxicity flag (confluency mask): not cytotoxic, agonist: MPLA (TLR4) […]

With `CCn1cc(-c2cccc(C(F)(F)F)c2)c2sc(C(=N)NC3CCS(=O)(=O)CC3)cc2c1=O` the “NF-kB SEAP reporter activity” value (RAW-Dual [1]; [4]) was 1.33 and the “NF-kB SEAP reporter activity” value (RAW-Dual [1]; [5]) was 2.16.

For `CCCNC(=O)C1OC1C(=O)NC(C(=O)N1CCCC1C(=O)OC)C(C)CC` (configuration not stated) (library stock concentration (final ~1000-fold dilution): 10 mM), the “NF-kB SEAP reporter activity” value (RAW-Dual [2]; agonist: LPS (TLR4) 0.1 ug/mL) was 1.06, the “NF-kB SEAP reporter activity” value (RAW-Dual [2]; [6]) was 0.881 and the “NF-kB SEAP reporter activity” value (RAW-Dual [2]; [7]) was 0.854. The “NF-kB SEAP reporter activity” value (RAW-Dual [2]; [8]) was 0.799.

`CCCNC(=O)C1OC1C(=O)NC(C(=O)N1CCCC1C(=O)OC)C(C)CC` (configuration not stated) was tested, and the “NF-kB SEAP reporter activity” value (RAW-Dual [1]; [9]) was 0.821 and the “NF-kB SEAP reporter activity” value (RAW-Dual [1]; [10]) was 1.04.

With `Cl.NCCOCCOCCNC(=O)Cc1ccc(Nc2nc(NCc3ccc(F)cc3)nc(NCC3CCCCC3)n2)cc1` (library stock concentration (final ~1000-fold dilution): 10 mM) the “NF-kB SEAP reporter activity” value (RAW-Dual [3]; agonist: LPS (TLR4) 0.1 ug/mL) was 0.643, the “NF-kB SEAP reporter activity” value (RAW-Dual [3]; [6]) was 0.852 and the “NF-kB SEAP reporter activity” value (RAW-Dual [3]; [7]) was 0.738. For the same compound, the “NF-kB SEAP reporter activity” value (RAW-Dual [3]; [8]) was 0.911.

In the case of `Cl.NCCOCCOCCNC(=O)Cc1ccc(Nc2nc(NCc3ccc(F)cc3)nc(NCC3CCCCC3)n2)cc1`, the “NF-kB SEAP reporter activity” value (RAW-Dual [1]; [4]) is reported as 1.05 and the “NF-kB SEAP reporter activity” value (RAW-Dual [1]; [5]) is reported as 1.59.

`O=C(Nc1nccs1)C(c1cc(F)ccc1O)N1Cc2ccccc2C1=O` (configuration not stated) (library stock concentration (final ~1000-fold dilution): 10 mM) was tested, and the “NF-kB SEAP reporter activity” value (RAW-Dual [2]; agonist: LPS (TLR4) 0.1 ug/mL) was 0.902, the “NF-kB SEAP reporter activity” value (RAW-Dual [2]; [6]) was 0.989 and the “NF-kB SEAP reporter activity” value (RAW-Dual [2]; [7]) was 0.865. The “NF-kB SEAP reporter activity” value (RAW-Dual [2]; [8]) was 1.02.

For `O=C(Nc1nccs1)C(c1cc(F)ccc1O)N1Cc2ccccc2C1=O` (configuration not stated), the “NF-kB SEAP reporter activity” value (RAW-Dual [1]; [9]) was 0.944 and the “NF-kB SEAP reporter activity” value (RAW-Dual [1]; [10]) was 0.982.

In the case of `CCOC(=O)CC(=O)O`, the “NF-kB SEAP reporter activity” value (RAW-Dual [1]; [11]) is reported as 0.955 and the “NF-kB SEAP reporter activity” value (RAW-Dual [1]; [12]) is reported as 1.

With `CCOC(=O)CC(=O)O` (library stock concentration (final ~1000-fold dilution): 10 mM water) the “NF-kB SEAP reporter activity” value (RAW-Dual [2]; agonist: LPS (TLR4) 0.1 ug/mL) was 1.31, the “NF-kB SEAP reporter activity” value (RAW-Dual [2]; [6]) was 1.09 and the “NF-kB SEAP reporter activity” value (RAW-Dual [2]; [7]) was 1.18. The “NF-kB SEAP reporter activity” value (RAW-Dual [2]; [8]) was 1.03.

`CCCCOc1cc(C(=O)NCCN(CC)CC)c2ccccc2n1.Cl` was tested, and the “NF-kB SEAP reporter activity” value (RAW-Dual [1]; [9]) was 1.57 and the “NF-kB SEAP reporter activity” value (RAW-Dual [1]; [10]) was 1.01.

In the case of `CCCCOc1cc(C(=O)NCCN(CC)CC)c2ccccc2n1.Cl` (library stock concentration (final ~1000-fold dilution): 10 mM), the “NF-kB SEAP reporter activity” value (RAW-Dual [2]; agonist: LPS (TLR4) 0.1 ug/mL) is reported as 0.994, the “NF-kB SEAP reporter activity” value (RAW-Dual [2]; [6]) is reported as 0.959 and the “NF-kB SEAP reporter activity” value (RAW-Dual [2]; [7]) is reported as 0.866. For the same compound, the “NF-kB SEAP reporter activity” value (RAW-Dual [2]; [8]) was 1.09.

In the case of `CN1CCOC(c2ccccc2)c2ccccc2C1.Cl` (configuration not stated), the “NF-kB SEAP reporter activity” value (RAW-Dual [1]; [11]) is reported as 1.12 and the “NF-kB SEAP reporter activity” value (RAW-Dual [1]; [12]) is reported as 1.03.

For `CN1CCOC(c2ccccc2)c2ccccc2C1.Cl` (configuration not stated) (library stock concentration (final ~1000-fold dilution): 10 mM water), the “NF-kB SEAP reporter activity” value (RAW-Dual [2]; agonist: LPS (TLR4) 0.1 ug/mL) was 1.36, the “NF-kB SEAP reporter activity” value (RAW-Dual [2]; [6]) was 0.943 and the “NF-kB SEAP reporter activity” value (RAW-Dual [2]; [7]) was 1.05. The “NF-kB SEAP reporter activity” value (RAW-Dual [2]; [8]) was 0.969.

`COc1ccc(S(=O)(=O)N(CCO)c2ccccc2CN(C)CC=Cc2ccc(Cl)cc2)cc1` (library stock concentration (final ~1000-fold dilution): 10 mM) was tested, and the “NF-kB SEAP reporter activity” value (RAW-Dual [2]; agonist: LPS (TLR4) 0.1 ug/mL) was 0.958, the “NF-kB SEAP reporter activity” value (RAW-Dual [2]; [6]) was 0.257 and the “NF-kB SEAP reporter activity” value (RAW-Dual [2]; [7]) was 0.537. For the same compound, the “NF-kB SEAP reporter activity” value (RAW-Dual [2]; [8]) was 0.372.

For `COc1ccc(S(=O)(=O)N(C(C)=O)c2ccccc2/C=C/c2cc[n+]([O-])cc2)cc1`, the “NF-kB SEAP reporter activity” value (RAW-Dual [1]; [9]) was 2.17 and the “NF-kB SEAP reporter activity” value (RAW-Dual [1]; [10]) was 1.61.

In the case of `COc1ccc(S(=O)(=O)N(CCO)c2ccccc2CN(C)CC=Cc2ccc(Cl)cc2)cc1`, the “NF-kB SEAP reporter activity” value (RAW-Dual [1]; [9]) is reported as 0.802 and the “NF-kB SEAP reporter activity” value (RAW-Dual [1]; [10]) is reported as 1.07.

`COc1ccc(S(=O)(=O)N(C(C)=O)c2ccccc2/C=C/c2cc[n+]([O-])cc2)cc1` (library stock concentration (final ~1000-fold dilution): 10 mM) was tested, and the “NF-kB SEAP reporter activity” value (RAW-Dual [2]; agonist: LPS (TLR4) 0.1 ug/mL) was 1.85, the “NF-kB SEAP reporter activity” value (RAW-Dual [2]; [6]) was 2.59 and the “NF-kB SEAP reporter activity” value (RAW-Dual [2]; [7]) was 1.94. The “NF-kB SEAP reporter activity” value (RAW-Dual [2]; [8]) was 1.43.

For `C=C1C(CO)C(O)CC1n1cnc2c(=O)nc(N)[nH]c21` (configuration not stated), the “NF-kB SEAP reporter activity” value (RAW-Dual [1]; [10]) was 1.07.

In the case of `C=C1C(CO)C(O)CC1n1cnc2c(=O)nc(N)[nH]c21` (configuration not stated) (library stock concentration (final ~1000-fold dilution): 10 mM), the “NF-kB SEAP reporter activity” value (RAW-Dual [2]; agonist: LPS (TLR4) 0.1 ug/mL) is reported as 1.32, the “NF-kB SEAP reporter activity” value (RAW-Dual [2]; [6]) is reported as 0.996 and the “NF-kB SEAP reporter activity” value (RAW-Dual [2]; [7]) is reported as 1.37. The “NF-kB SEAP reporter activity” value (RAW-Dual [2]; [8]) was 0.846.

For `CNC1C(O)C(OC2C(NC(=O)C(O)CN)CC(N)C(OC3OC(CN)C(O)C(O)C3O)C2O)OCC1(C)O.O=S(=O)(O)O` (configuration not stated), the “NF-kB SEAP reporter activity” value (RAW-Dual [1]; [11]) was 0.944 and the “NF-kB SEAP reporter activity” value (RAW-Dual [1]; [12]) was 1.01.

In the case of `CNC1C(O)C(OC2C(NC(=O)C(O)CN)CC(N)C(OC3OC(CN)C(O)C(O)C3O)C2O)OCC1(C)O.O=S(=O)(O)O` (configuration not stated) (library stock concentration (final ~1000-fold dilution): 10 mM water), the “NF-kB SEAP reporter activity” value (RAW-Dual [2]; agonist: LPS (TLR4) 0.1 ug/mL) is reported as 1.03, the “NF-kB SEAP reporter activity” value (RAW-Dual [2]; [6]) is reported as 1.09 and the “NF-kB SEAP reporter activity” value (RAW-Dual [2]; [7]) is reported as 1.3. The “NF-kB SEAP reporter activity” value (RAW-Dual [2]; [8]) was 1.14.

`COc1ccc(C(NC(=O)c2cnc(-c3cccnn3)nc2O)c2ccc(OC)cc2)cc1` (library stock concentration (final ~1000-fold dilution): 10 mM) was tested, and the “NF-kB SEAP reporter activity” value (RAW-Dual [2]; agonist: LPS (TLR4) 0.1 ug/mL) was 2.9, the “NF-kB SEAP reporter activity” value (RAW-Dual [2]; [6]) was 0.861 and the “NF-kB SEAP reporter activity” value (RAW-Dual [2]; [7]) was 0.898. The “NF-kB SEAP reporter activity” value (RAW-Dual [2]; [8]) was 1.02.

In the case of `COc1ccc(C(NC(=O)c2cnc(-c3cccnn3)nc2O)c2ccc(OC)cc2)cc1`, the “NF-kB SEAP reporter activity” value (RAW-Dual [1]; [9]) is reported as 0.974 and the “NF-kB SEAP reporter activity” value (RAW-Dual [1]; [10]) is reported as 1.03.

In the case of `O=C(O)c1ccc(Br)c(O)c1` (library stock concentration (final ~1000-fold dilution): 10 mM), the “NF-kB SEAP reporter activity” value (RAW-Dual [2]; agonist: LPS (TLR4) 0.1 ug/mL) is reported as 1.11, the “NF-kB SEAP reporter activity” value (RAW-Dual [2]; [6]) is reported as 0.975 and the “NF-kB SEAP reporter activity” value (RAW-Dual [2]; [7]) is reported as 1.09. The “NF-kB SEAP reporter activity” value (RAW-Dual [2]; [8]) was 0.729.

In the case of `O=C(O)c1ccc(Br)c(O)c1`, the “NF-kB SEAP reporter activity” value (RAW-Dual [1]; [10]) is reported as 1.11.

Reference: the supplement of paper PMC10037445
